Experimental data published in PubChem BioAssay AID457 (Sanford-Burnham Center for Chemical Genomics, 2006).
In all, about 10,000 compounds went through this assay and about 20 (0.2%) were called active. No rule for the calls is given here. Not all results are given here.

Assay: boosters of cytokine-driven VCAM-1 levels – imaging, high-content imaging, pooled HUVEC, TNFa stimulus (AID 457)
Conditions: TNFa-induced VCAM-1 immunofluorescence imaging; concentration not given here

Compound	augmentation
CCc1nnc(NC(=O)CSc2nnc(-c3ccoc3C)n2CC(C)C)s1	inactive
COc1nc(C)ccc1-c1noc(-c2ccncc2)n1	inactive
Cc1noc(/C=C/N(C)C)c1S(=O)(=O)N1CCc2ccccc21	inactive
O=C(Nc1ccc2c(c1)OCCO2)c1cnc2n(c1=O)CCS2	inactive
Cc1[nH]nc(N=CC2=C(O)CC(C)(C)CC2=O)c1-c1ccccc1	inactive
Cc1csc(SCCn2c(N3CCCC3)nc3c2c(=O)[nH]c(=O)n3C)n1	inactive
O=C(Nc1ccccc1Cl)c1c(F)c(F)c(F)c(F)c1F	inactive
O=C(COc1nnnc2ccccc12)N1CCCc2ccccc21	inactive
CC1(C)CC(=O)c2cnc(NCc3ccco3)nc2C1	inactive
COC(=O)C1=C(C)OC(N)=C(C#N)C1c1c(C)nn(-c2ccccc2)c1Cl (configuration not stated)	inactive
CCCNC(=O)c1cc(S(=O)(=O)N2CCc3ccccc32)ccc1F	inactive
O=C(CSc1ncc(-c2ccc(F)cc2)[nH]1)N1CCCCC1	inactive
CC(C)OC(=O)CSc1nnc(-c2ccc(O)cc2)n1Cc1ccccc1	inactive
CSC1CCCCC1(O)CSc1nc2c(cc1C#N)CCCC2 (configuration not stated)	inactive
Cc1cc(C)cc(NC(=O)C2CCCN(c3nccc(C)n3)C2)c1 (configuration not stated)	inactive
Cn1c(/C=N/n2cnnc2)nc2ccccc21	inactive
Cc1ccccc1NC(=O)C1CCN(c2cnccn2)CC1	inactive
O=C(Nc1cccnc1)Nc1ccc(F)c(Cl)c1	inactive
C(=C\c1ccccc1)/CN1CCN(Cc2ccc3c(c2)OCCO3)CC1	inactive
CCOC(=O)N1CCN(CCC(=O)c2ccc(Cl)cc2)CC1	inactive
CCOC(=O)CSc1nc2ccccc2n1CC(=O)N1CCN(c2ccccc2)CC1	inactive
COc1ccccc1C(=O)NCC(=O)Nc1ccccc1	inactive
CCC(C)(C)NC(=O)CN(C(=O)c1snc(C(N)=O)c1N)c1ccc2c(c1)OCO2	inactive
COC(=O)c1ccccc1NC(=O)C1CC(=O)N(c2ccc(F)cc2)C1 (configuration not stated)	inactive
Cc1cc(Cl)c(S(=O)(=O)N2CCN(c3ccc(F)cc3)CC2)cc1OCC(N)=O	inactive
Cc1ccc(-n2nnnc2SCC(=O)N2CCN(C(=O)c3ccco3)CC2)c(C)c1	inactive
O=S(CC(O)COCc1ccc(Cl)cc1)c1ccccn1 (configuration not stated)	inactive
